# Tests used:
# Assay in all cases: DAPPL (digital affinity profiling via proximity ligation, sequencing); 10 mM Tris-HCl pH 7.5, 50 mM NaCl, 1 mM DTT, 4% glycerol, room temperature, 30 min; GST-TFs on glutathione beads, 16-mer random dsDNA library, 0.1% formaldehyde crosslink after washing; high values mean tight binding
# Conditions in all cases: protein: recombinant; tags: N-terminal GST; dsDNA, one strand shown
# [1] = target: T1, ELK1 (Homo sapiens, UniProt P19419 1-428)
# T1 sequence: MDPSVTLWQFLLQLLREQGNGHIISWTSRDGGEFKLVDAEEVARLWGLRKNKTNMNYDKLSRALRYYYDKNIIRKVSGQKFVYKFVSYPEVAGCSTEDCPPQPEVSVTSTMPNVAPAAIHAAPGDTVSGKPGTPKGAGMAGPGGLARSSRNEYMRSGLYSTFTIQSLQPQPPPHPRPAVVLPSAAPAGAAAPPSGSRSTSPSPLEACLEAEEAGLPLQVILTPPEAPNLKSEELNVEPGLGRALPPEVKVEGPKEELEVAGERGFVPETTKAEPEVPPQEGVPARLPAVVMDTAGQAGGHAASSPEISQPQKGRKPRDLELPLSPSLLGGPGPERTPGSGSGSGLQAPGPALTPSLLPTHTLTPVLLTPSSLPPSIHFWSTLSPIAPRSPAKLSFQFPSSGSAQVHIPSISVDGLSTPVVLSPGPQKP
# Outline: (§1)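 Sequencing on an Illumina NextSeq500 followed washing, crosslinking with 0.1% formaldehyde, proximity ligation (BsaI/T4 ligase, 1 h, 37 °C) and PCR amplification of pools that had been incubated for 30 min at room temperature with 200 nmole of a random double-stranded 16-mer DNA library in Tris/NaCl/DTT/glycerol buffer. Each pool held DNA-barcoded human transcription factors, expressed in yeast as GST fusions and captured on glutathione beads, plus a tag-only sample. Binding signal is a hexamer's read frequency for a factor divided by its frequency in the tag-only sample.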
# [2] = target: T2, GABPA (Homo sapiens, UniProt Q06546 1-454)
# T2 sequence: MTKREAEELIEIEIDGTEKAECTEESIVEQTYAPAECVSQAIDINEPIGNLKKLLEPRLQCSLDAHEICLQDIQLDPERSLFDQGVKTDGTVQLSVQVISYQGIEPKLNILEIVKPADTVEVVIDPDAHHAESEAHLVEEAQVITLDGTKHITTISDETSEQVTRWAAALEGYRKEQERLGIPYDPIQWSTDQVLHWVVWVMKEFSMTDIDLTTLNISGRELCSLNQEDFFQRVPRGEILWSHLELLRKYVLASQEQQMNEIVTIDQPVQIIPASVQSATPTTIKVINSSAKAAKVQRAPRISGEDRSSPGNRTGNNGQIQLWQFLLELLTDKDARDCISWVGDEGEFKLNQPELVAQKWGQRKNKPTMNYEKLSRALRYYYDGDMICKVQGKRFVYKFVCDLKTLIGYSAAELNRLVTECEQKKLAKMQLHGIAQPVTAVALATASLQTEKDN
# Outline: as §1
# [3] = target: T3, ERG (Homo sapiens, UniProt P11308 1-479)
# T3 sequence: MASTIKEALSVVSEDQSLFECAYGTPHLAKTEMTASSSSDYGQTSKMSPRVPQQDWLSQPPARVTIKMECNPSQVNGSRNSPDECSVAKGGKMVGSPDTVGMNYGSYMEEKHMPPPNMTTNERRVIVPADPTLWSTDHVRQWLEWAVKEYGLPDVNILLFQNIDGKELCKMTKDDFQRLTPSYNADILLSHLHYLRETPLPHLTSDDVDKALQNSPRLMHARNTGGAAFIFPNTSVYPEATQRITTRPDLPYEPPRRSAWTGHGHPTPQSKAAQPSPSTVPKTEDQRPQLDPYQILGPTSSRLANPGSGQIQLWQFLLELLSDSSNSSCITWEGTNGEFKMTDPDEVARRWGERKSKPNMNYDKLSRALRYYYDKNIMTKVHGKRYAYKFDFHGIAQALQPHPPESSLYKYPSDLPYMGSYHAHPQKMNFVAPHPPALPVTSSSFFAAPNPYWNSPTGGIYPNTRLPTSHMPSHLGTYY
# Outline: as §1
# [4] = target: ELF1 (Homo sapiens, UniProt P32519 1-619)
# Chain of ELF1 (P32519 whole entry): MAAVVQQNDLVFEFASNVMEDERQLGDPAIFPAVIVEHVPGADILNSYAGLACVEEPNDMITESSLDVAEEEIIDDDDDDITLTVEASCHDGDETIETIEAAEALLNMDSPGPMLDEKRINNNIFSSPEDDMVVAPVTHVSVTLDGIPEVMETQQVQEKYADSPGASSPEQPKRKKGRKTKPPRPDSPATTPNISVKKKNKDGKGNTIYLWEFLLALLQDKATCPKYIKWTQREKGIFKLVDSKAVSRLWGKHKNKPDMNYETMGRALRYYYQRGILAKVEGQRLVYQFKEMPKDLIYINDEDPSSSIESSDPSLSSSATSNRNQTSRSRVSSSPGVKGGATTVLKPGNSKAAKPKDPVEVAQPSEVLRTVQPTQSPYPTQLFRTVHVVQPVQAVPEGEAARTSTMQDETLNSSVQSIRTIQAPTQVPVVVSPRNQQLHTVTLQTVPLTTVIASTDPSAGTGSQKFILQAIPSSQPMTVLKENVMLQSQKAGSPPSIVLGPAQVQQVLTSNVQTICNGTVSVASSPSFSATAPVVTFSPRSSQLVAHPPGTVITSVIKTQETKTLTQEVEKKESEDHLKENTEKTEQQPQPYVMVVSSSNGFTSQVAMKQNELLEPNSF
# Outline: as §1
# [5] = target: T4, EHF (Homo sapiens, UniProt Q9NZC4 1-300)
# T4 sequence: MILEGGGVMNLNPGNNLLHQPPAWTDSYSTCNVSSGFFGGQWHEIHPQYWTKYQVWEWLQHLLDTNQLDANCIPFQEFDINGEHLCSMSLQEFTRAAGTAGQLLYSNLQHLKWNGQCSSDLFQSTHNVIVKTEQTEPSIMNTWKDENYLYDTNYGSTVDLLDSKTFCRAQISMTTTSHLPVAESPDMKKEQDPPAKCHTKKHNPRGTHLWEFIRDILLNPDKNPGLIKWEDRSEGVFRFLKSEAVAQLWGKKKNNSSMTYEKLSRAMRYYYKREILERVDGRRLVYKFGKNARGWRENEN
# Outline: as §1
# [6] = target: SPIB (Homo sapiens, UniProt Q01892 1-262)
# Chain of SPIB (Q01892 whole entry): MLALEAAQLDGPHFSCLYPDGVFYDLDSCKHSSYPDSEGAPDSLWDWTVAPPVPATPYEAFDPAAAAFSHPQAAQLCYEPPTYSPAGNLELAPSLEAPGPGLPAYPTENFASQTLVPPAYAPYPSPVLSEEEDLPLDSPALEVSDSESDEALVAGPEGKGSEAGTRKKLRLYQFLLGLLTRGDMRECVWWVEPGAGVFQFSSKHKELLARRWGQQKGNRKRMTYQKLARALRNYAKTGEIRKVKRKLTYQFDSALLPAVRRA
# Outline: as §1
# [7] = target: T5, FEV (Homo sapiens, UniProt Q99581 1-238)
# T5 sequence: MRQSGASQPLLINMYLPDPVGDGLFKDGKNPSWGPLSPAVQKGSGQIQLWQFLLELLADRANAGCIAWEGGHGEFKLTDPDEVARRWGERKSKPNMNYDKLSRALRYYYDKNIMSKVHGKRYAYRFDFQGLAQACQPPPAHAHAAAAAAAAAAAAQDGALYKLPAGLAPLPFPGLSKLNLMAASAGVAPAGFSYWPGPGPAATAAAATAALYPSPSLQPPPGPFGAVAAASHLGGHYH
# Outline: as §1
# [8] = target: ETV5 (Homo sapiens, UniProt P41161 1-510)
# Chain of ETV5 (P41161 whole entry): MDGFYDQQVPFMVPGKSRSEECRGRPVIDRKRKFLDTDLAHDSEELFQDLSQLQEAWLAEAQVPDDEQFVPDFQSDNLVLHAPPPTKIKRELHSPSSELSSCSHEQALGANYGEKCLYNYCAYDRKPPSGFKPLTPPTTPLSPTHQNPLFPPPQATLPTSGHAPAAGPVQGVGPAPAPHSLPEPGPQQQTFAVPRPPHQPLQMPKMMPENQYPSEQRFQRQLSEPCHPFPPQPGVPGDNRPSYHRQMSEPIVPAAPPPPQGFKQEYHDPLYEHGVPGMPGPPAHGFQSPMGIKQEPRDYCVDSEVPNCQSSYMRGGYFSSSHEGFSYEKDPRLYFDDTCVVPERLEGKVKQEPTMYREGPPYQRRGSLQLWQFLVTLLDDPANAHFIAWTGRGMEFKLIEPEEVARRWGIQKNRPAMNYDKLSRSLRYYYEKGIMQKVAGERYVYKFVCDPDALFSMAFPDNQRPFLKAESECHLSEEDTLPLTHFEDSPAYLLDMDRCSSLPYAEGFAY
# Outline: as §1
# [9] = target: ELF4 (Homo sapiens, UniProt Q99607 1-663)
# Chain of ELF4 (Q99607 whole entry): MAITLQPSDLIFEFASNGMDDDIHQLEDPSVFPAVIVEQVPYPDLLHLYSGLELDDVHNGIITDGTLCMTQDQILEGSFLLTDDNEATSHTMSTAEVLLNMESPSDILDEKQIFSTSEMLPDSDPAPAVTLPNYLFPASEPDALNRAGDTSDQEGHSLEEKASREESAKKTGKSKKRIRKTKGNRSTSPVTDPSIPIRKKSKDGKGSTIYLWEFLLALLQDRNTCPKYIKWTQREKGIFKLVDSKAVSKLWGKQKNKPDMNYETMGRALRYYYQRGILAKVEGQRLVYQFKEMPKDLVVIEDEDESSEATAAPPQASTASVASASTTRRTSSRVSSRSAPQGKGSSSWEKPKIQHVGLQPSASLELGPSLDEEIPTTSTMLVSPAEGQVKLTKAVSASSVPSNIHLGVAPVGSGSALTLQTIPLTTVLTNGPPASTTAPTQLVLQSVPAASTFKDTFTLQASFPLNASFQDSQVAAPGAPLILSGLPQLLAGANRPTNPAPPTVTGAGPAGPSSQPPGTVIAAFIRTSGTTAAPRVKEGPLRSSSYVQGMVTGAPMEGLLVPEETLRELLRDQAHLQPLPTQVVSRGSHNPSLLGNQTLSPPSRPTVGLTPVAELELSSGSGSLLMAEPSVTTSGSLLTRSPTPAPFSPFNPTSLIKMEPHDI
# Outline: as §1
# [10] = target: T6, ELK4 (Homo sapiens, UniProt P28324-2 1-405)
# T6 sequence: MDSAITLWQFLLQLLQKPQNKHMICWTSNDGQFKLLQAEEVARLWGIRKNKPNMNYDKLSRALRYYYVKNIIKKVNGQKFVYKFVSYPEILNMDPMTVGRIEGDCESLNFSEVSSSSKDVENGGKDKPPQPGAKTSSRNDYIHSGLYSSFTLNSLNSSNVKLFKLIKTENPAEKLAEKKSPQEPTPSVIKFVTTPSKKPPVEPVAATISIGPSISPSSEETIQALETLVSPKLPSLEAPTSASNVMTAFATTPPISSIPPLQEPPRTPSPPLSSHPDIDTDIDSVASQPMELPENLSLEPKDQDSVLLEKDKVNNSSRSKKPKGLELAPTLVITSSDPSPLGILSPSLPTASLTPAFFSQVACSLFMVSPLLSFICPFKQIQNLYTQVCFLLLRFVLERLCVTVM
# Outline: as §1
sequence,measurement,setting,value
CCCCCC,binding signal,[1],"1.04 fold enrichment (6-mer frequency, TF over GST control)"
same,binding signal,[2],"1.08 fold enrichment (6-mer frequency, TF over GST control)"
same,binding signal,[3],"1.07 fold enrichment (6-mer frequency, TF over GST control)"
same,binding signal,[4],"1.08 fold enrichment (6-mer frequency, TF over GST control)"
same,binding signal,[5],"1.06 fold enrichment (6-mer frequency, TF over GST control)"
same,binding signal,[6],"1.1 fold enrichment (6-mer frequency, TF over GST control)"
same,binding signal,[7],"1.03 fold enrichment (6-mer frequency, TF over GST control)"
same,binding signal,[8],"1.09 fold enrichment (6-mer frequency, TF over GST control)"
same,binding signal,[9],"1.16 fold enrichment (6-mer frequency, TF over GST control)"
same,binding signal,[10],"1.23 fold enrichment (6-mer frequency, TF over GST control)"

# From paper PMC7862700, “An all-to-all approach to the identification of sequence-specific readers for epigenetic DNA modifications on cytosine”
